Screen size: about 17,000 compounds; about 35 (0.2%) were called active.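 Rule for the calls: active = compounds whose four printed spots each show fluorescence over background unusually high for their array block, chance value under 7%; inactive = the rest.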 Only a selection was taken, and actives are over-represented in it overall.

Sequence of Signal transducer and activator of transcription 3 (Homo sapiens) (P40763 whole entry, looked up): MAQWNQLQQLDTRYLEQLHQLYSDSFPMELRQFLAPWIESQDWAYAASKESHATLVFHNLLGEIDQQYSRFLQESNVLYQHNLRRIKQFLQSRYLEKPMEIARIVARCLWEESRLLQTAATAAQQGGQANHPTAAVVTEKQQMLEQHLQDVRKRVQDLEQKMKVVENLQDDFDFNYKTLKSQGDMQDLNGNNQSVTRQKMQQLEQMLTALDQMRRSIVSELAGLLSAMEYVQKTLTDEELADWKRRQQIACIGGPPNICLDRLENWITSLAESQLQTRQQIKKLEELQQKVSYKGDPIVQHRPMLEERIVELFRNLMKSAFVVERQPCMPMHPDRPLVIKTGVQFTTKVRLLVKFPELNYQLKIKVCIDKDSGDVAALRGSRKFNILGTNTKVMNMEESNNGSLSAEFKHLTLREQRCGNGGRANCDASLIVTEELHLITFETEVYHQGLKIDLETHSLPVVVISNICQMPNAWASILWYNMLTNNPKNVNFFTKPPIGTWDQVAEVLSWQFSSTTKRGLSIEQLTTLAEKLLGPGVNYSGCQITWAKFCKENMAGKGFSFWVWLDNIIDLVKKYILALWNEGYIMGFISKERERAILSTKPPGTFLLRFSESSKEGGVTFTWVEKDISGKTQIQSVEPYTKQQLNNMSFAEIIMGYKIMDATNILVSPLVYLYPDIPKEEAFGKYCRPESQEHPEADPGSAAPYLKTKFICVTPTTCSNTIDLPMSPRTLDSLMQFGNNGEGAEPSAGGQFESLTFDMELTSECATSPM

This assay has as its target Signal transducer and activator of transcription 3 (Homo sapiens) (UniProt P40763). In words: STAT3 binders, primary screen, biochemical, small molecule microarray, single point, set 2 (AID 624138). The conditions noted are these: His-STAT3 binding, anti-His fluorescence.
As to `CCc1cc2c(=O)n(-c3ccccc3)c(SCC(=O)O)nc2s1`, the compound was called inactive.
Turning to `CC(Oc1ccccc1)C(=O)N[C@@H]1C(=O)N2[C@@H]1SC(C)(C)[C@@H]2C(=O)O` (some centres undefined), the outcome was inactive.
Under `C[C@@H]1CC[C@]2(C(=O)O)CC[C@]3(C)C(=CCC4[C@@]5(C)CC[C@H](O)[C@](C)(C(=O)O)C5CC[C@]43C)C2[C@]1(C)O` (some centres undefined) stands “inactive”.
The same measure for `C[C@H]1CN([C@@H](C)CO)C(=O)c2cc(NS(=O)(=O)c3cn(C)cn3)ccc2O[C@H]1CN(C)CC1CCCCC1`: “inactive”; for `O=C1C[C@@](C(=O)NCC(F)(F)F)(c2ccc([N+](=O)[O-])cc2)[C@@H](c2ccc(CO)cc2I)N1C1CCCCC1`: “inactive”; for `COC(=O)c1ccccc1NC(=O)CNS(=O)(=O)c1cc(Cl)ccc1Cl`: “inactive”.
With `COC(=O)c1c(NC(=O)c2cc(-c3ccccn3)nc3ccc(Br)cc23)sc(C(=O)N(C)C)c1C`, the result was inactive.
The same measure for `Cc1ccc(N(C(=O)COc2ccccc2[N+](=O)[O-])C2C=CS(=O)(=O)C2)cc1` (centres undefined): “inactive”; for `C[C@@H]1CN([C@H](C)CO)C(=O)Cc2cc(NC(=O)CCCN(C)C)ccc2O[C@@H]1CN(C)S(=O)(=O)c1cccs1`: “inactive”.
Regarding `C[C@H](CO)N1C[C@H](C)[C@H](CN(C)S(=O)(=O)c2ccc(F)cc2)Oc2ncc(-c3ccc(F)cc3)cc2C1=O`, the compound was called inactive.
Regarding `OC(COc1ccc2ccccc2c1)Cn1cncn1` (centres undefined), the result was inactive.
The same measure for `Cc1noc(C)c1NC(=O)Nc1cccc2c1O[C@H](CN(C)C(=O)Nc1c(C)noc1C)[C@@H](C)CN([C@@H](C)CO)C2=O`: “inactive”.
As for `C[C@@H]1CN([C@H](C)CO)C(=O)c2cc(NC(=O)Nc3ccccc3)ccc2O[C@@H]1CN(C)Cc1ccc(Cl)c(Cl)c1`, the call was inactive.
Consider `C[C@@H]1CN([C@H](C)CO)C(=O)c2cc(NC(=O)Nc3ccccc3)ccc2O[C@@H](C)CCCCO[C@@H]1CN(C)Cc1ccncc1`, for which the compound was classed as inactive.
Under `C[C@@H]1CCCCO[C@@H](CN(C)C)[C@@H](C)CN([C@H](C)CO)C(=O)c2cc(NC(=O)c3ccncc3)ccc2O1` stands “inactive”; under `Cc1ccc(NC(=O)C(C)N(c2ccc(Cl)cc2)S(C)(=O)=O)c(C)c1` (centres undefined), “inactive”; under `C[C@@H]1CN([C@@H](C)CO)C(=O)CCCn2nncc2CO[C@@H]1CN(C)Cc1ccccc1`, “inactive”.
The same measure for `C[C@@H]1CN([C@H](C)CO)C(=O)Cc2cc(NC(=O)CCN3CCOCC3)ccc2O[C@H]1CN(C)Cc1ccncc1`: “inactive”.
The same measure for `COc1cc(O)cc(C)c1C(=O)OC1C(CO)OC(n2ccc(=O)[nH]c2=O)C1OC(C)=O` (centres undefined): “inactive”.
As for `C[C@@H]1CCCCO[C@@H](CN(C)Cc2ccncc2)[C@@H](C)CN([C@@H](C)CO)C(=O)c2cc(NC(=O)Nc3ccc(F)cc3)ccc2O1`, the outcome was inactive.
Under `O=C(CS(=O)(=O)c1ccccc1)Nc1ccc2c(c1)OCCO2` stands “inactive”; under `CC[C@@H]1Cc2cc(O)ccc2C2=C1c1ccc(O)cc1C[C@H]2CC`, “inactive”; under `CC1(C)CC[C@]2(C(=O)O[C@@H]3O[C@H](CO)[C@@H](O)[C@H](O)[C@H]3O)CC[C@]3(C)C(=CCC4[C@@]5(C)CC[C@H](O[C@@H]6O[C@H](C(=O)O)[C@@H](O[C@@H]7OC[C@H](O)[C@H](O)[C@H]7O)[C@H](O)[C@H]6O)C(C)(C)C5CC[C@]43C)C2C1` (some centres undefined), “inactive”.
In the case of `Oc1ccc(-c2c(-c3ccccc3)nn3c(C(F)(F)F)cc(C(F)(F)F)nc23)cc1`, the compound was called inactive.
Take `C[C@@H]1CN([C@H](C)CO)C(=O)c2cccc(NC(=O)c3ccncc3)c2O[C@@H]1CN(C)S(=O)(=O)c1cn(C)cn1`: the outcome was inactive.
As for `Cc1noc(C)c1NC(=O)Nc1ccc2c(c1)CC(=O)N([C@H](C)CO)C[C@H](C)[C@H](CN(C)C(=O)NC(C)C)O2`, the compound was classed as inactive.
The same measure for `N#Cc1cccc(CSc2nnc(CCCO)n2-c2ccccc2)c1`: “inactive”; for `COc1ccc(S(=O)(=O)Nc2ccc3c(c2)C(=O)N([C@H](C)CO)C[C@H](C)[C@@H](CN(C)S(C)(=O)=O)OCCCC[C@@H](C)O3)cc1`: “inactive”.
The same measure for `C[C@@H]1CCCCO[C@H](CN(C)C(=O)Nc2ccccc2)[C@H](C)CN([C@H](C)CO)C(=O)c2cc(N(C)C)ccc2O1`: “inactive”.
The same measure for `C[C@@H]1CN([C@@H](C)CO)C(=O)c2cc(NC(=O)Nc3cccc4ccccc34)ccc2O[C@@H]1CN(C)C(=O)NC1CCCCC1`: “inactive”.
Take `C[C@H]1CN([C@@H](C)CO)C(=O)c2cc(N(C)C)ccc2O[C@@H]1CN(C)Cc1ccccc1`: the result was inactive.
Under `CNC[C@@H]1Oc2ccc(NC(=O)Nc3ccc4c(c3)OCO4)cc2C(=O)N([C@H](C)CO)C[C@@H]1C` stands “inactive”; under `COC(=O)C1=C[C@H](O[C@@H]2O[C@H](CO)[C@@H](O)[C@H](O)[C@H]2O)C[C@H]2[C@]3(C)C[C@@H](c4ccoc4)OC(=O)[C@H]3CC[C@@]12C`, “inactive”.
Consider `CC(C)(O)C(O)COc1c2occc2cc2ccc(=O)oc12` (centres undefined), for which the result was inactive.
The same measure for `COC(=O)C(C)N(C(=O)c1ccccc1[N+](=O)[O-])c1c(C)cccc1C` (centres undefined): “inactive”.
Under `C[C@@H]1CN([C@@H](C)CO)C(=O)c2cc(NC(=O)Nc3ccc4c(c3)OCO4)ccc2O[C@@H]1CN(C)C(=O)Nc1ccc2c(c1)OCO2` stands “inactive”; under `COc1ccc(NC(=O)Nc2nn(Cc3ccc(Cl)cc3Cl)cc2Br)cc1OC`, “inactive”.
Under `CC(=O)OC[C@H]1O[C@@H](Oc2c(-c3ccc(O)c(O)c3)oc3cc(O)cc(O)c3c2=O)[C@H](O)[C@@H](O)[C@@H]1O` stands “inactive”; under `C[C@H]1CN([C@@H](C)CO)C(=O)Cc2cc(NC(=O)C3CC3)ccc2O[C@@H]1CN(C)S(=O)(=O)c1cccs1`, “inactive”; under `COc1cccc(-c2cc(C(F)(F)F)n3nc(C(=O)NCc4ccccn4)cc3n2)c1`, “inactive”.
As to `C[C@@H]1CCCCO[C@H](CN(C)C(=O)C2CCCCC2)[C@@H](C)CN([C@@H](C)CO)C(=O)c2cc(NC(=O)Nc3ccccc3)ccc2O1`, the result was inactive.
The same measure for `Cc1noc(C)c1S(=O)(=O)Nc1ccc2c(c1)C(=O)N([C@@H](C)CO)C[C@@H](C)[C@@H](CN(C)C)O2`: “inactive”.
For `Cn1c(Cc2csc(N)n2)nnc1SC/C=C/c1ccccc1`, the call was inactive.
For the compound `C[C@H]1CCCCO[C@H](CN(C)Cc2ccccc2)[C@@H](C)CN([C@@H](C)CO)C(=O)c2cc(NS(C)(=O)=O)ccc2O1`, the call was inactive.
The same measure for `CNC[C@@H]1Oc2c(NC(=O)Nc3ccccc3)cccc2C(=O)N([C@@H](C)CO)C[C@@H]1C`: “inactive”; for `C[C@@H]1CN([C@H](C)CO)C(=O)Cc2cc(NC(=O)NC3CCCCC3)ccc2O[C@H]1CN(C)S(=O)(=O)c1ccc(Cl)cc1`: “inactive”.
Under `C[C@H]1CN([C@@H](C)CO)C(=O)Cc2cc(NC(=O)Nc3cccc4ccccc34)ccc2O[C@H]1CN(C)CC1CC1` stands “inactive”; under `C[C@H]1CCCCO[C@@H](CN(C)Cc2ccccc2)[C@@H](C)CN([C@@H](C)CO)C(=O)c2cc(NC(=O)CCCN(C)C)ccc2O1`, “inactive”.
The same measure for `Cc1noc(C)c1NC(=O)N(C)C[C@@H]1OCCCC[C@@H](C)Oc2ccc(NC(=O)C3CCCCC3)cc2C(=O)N([C@H](C)CO)C[C@@H]1C`: “inactive”.
Consider `C[C@@H]1CN([C@H](C)CO)C(=O)c2cc(NC(=O)Nc3ccc4c(c3)OCO4)ccc2O[C@@H]1CN(C)Cc1ccc(C(F)(F)F)cc1`, for which the outcome was inactive.
The same measure for `C[C@@H]1CCCCO[C@@H](CN(C)Cc2ccc(Cl)c(Cl)c2)[C@@H](C)CN([C@@H](C)CO)C(=O)c2cc(NS(C)(=O)=O)ccc2O1`: “inactive”; for `C[C@@H]1CN([C@@H](C)CO)C(=O)c2cc(NS(C)(=O)=O)ccc2O[C@@H]1CN(C)C`: “inactive”; for `C[C@@H]1CN([C@H](C)CO)C(=O)c2cc(NS(=O)(=O)c3ccccc3)ccc2O[C@@H](C)CCCCO[C@@H]1CN(C)C(=O)CCC(F)(F)F`: “inactive”.
As for `O=C(C1=C[C@H](C2CC2)C[C@H](OCc2ccc(CO)cc2)O1)N1CCN(Cc2ccccc2)CC1`, the result was inactive.
Under `Cc1ccc(-n2c(SCC(=O)Nc3ccc(F)c(F)c3)nnc2-c2ccccn2)cc1` stands “inactive”; under `COc1ccc(S(=O)(=O)N(C)C[C@H]2Oc3c(NC(=O)NC4CCCCC4)cccc3C(=O)N([C@@H](C)CO)C[C@@H]2C)cc1`, “inactive”; under `OCc1nc2ccccc2n1CCOc1cccc(Cl)c1`, “inactive”.
For the compound `C[C@H]1CN([C@@H](C)CO)C(=O)CCCn2nncc2CO[C@H]1CN(C)Cc1ccccc1`, the compound was called inactive.
The same measure for `O=C(NC1CC1)C1=C[C@H](c2coc3ccccc3c2=O)C[C@H](OCCCCO)O1`: “inactive”; for `C[C@@H]1CCCCO[C@@H](CN(C)C(=O)c2ccccc2)[C@H](C)CN([C@@H](C)CO)C(=O)c2cc(NS(=O)(=O)c3cn(C)cn3)ccc2O1`: “inactive”.
As to `C[C@@H]1CCCCO[C@H](CN(C)Cc2ccccc2)[C@H](C)CN([C@@H](C)CO)C(=O)c2cc(NS(=O)(=O)c3ccccc3)ccc2O1`, the call was inactive.
For the compound `CC(C)C(NS(=O)(=O)c1ccc(-c2ccc(Br)cc2)cc1)C(=O)O` (centres undefined), the compound was called inactive.
The same measure for `OC(CCCN1CCN(c2ncc(F)cn2)CC1)c1ccc(F)cc1` (centres undefined): “inactive”.
Under `O=C(NCc1ccccc1)C1=C[C@@H](C2CCCCC2)C[C@@H](OCc2ccc(CO)cc2)O1` stands “active”.
The same measure for `CCN(CCCCOC(=O)c1ccc(OC)c(OC)c1)C(C)Cc1ccc(OC)cc1` (centres undefined): “inactive”.
For the compound `OC[C@H]1O[C@@H](OCc2ccccc2)[C@H](O[C@@H]2OC[C@](O)(CO)[C@H]2O)[C@@H](O)[C@@H]1O`, the compound was classed as inactive.
The same measure for `Cc1noc(C)c1NC(=O)Nc1ccc2c(c1)CC(=O)N([C@H](C)CO)C[C@@H](C)[C@H](CN(C)S(=O)(=O)c1cccs1)O2`: “inactive”; for `C[C@H]1CN([C@@H](C)CO)C(=O)c2cc(NC(=O)Nc3ccccc3)ccc2O[C@@H]1CN(C)C(=O)Nc1ccccc1`: “inactive”.
Under `Cc1sc2nc(SCC(=O)Nc3ccccc3C(F)(F)F)nc(N)c2c1C` stands “inactive”; under `CCn1c(SCC(=O)O)nnc1-c1ccc(OC)cc1`, “inactive”.
Turning to `C[C@@H]1CCCCO[C@@H](CN(C)Cc2ccccc2)[C@H](C)CN([C@H](C)CO)C(=O)c2cc(NS(=O)(=O)c3cccs3)ccc2O1`, the compound was called inactive.
Under `CC(C)(C)c1ccc(OCC(=O)Nc2cccc(NC(=O)c3ccccc3)c2)cc1` stands “inactive”; under `COC(=O)c1c(NC(=O)c2cc(-c3ccccn3)nc3c(C)cc(C)cc23)sc(C)c1C`, “inactive”.
The same measure for `Cc1ccc(-c2cc(C(F)(F)F)n3nc(C(=O)NCCN4CCOCC4)c(Cl)c3n2)cc1`: “inactive”.

(Values after PubChem BioAssay AID624138 (Broad Institute, 2012).)
